Cruzain noTriton = cruzain (T. cruzi) inhibition without detergent; P25779; purified cruzain, Z-FR-AMC fluorescence, no detergent; Potency, µM, without a hit: max response, negative = inhibition, hits mostly inhibitors; 200,000 compounds, 2.3% hits;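 further: plate controls were enzyme without inhibitor for no effect and buffer without enzyme for full effect; nearly all actives have a fitted effect of over 40% in size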
Target sequence (P25779 123-467 limits assumed): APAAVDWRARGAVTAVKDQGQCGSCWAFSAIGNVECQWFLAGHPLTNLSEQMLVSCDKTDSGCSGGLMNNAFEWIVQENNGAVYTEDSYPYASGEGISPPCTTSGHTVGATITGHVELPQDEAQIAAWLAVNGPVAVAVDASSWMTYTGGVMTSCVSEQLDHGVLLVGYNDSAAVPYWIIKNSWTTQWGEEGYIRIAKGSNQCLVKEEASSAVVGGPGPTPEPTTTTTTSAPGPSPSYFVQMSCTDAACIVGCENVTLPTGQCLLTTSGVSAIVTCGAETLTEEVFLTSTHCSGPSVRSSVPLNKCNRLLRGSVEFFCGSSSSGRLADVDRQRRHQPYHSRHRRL
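Purified cruzain at 1.5 nM, pre-incubated 15 min with compound at room temperature in 100 mM sodium acetate pH 5.5, 5 mM DTT, 0.00005% Triton X-100. Reaction started with 2 uM Z-FR-AMC; AMC fluorescence increase over 60 s gives rate.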
Cruzain inh Det = cruzain (T. cruzi) inhibition with detergent. 200,000 compounds, 0.43% hits. purified cruzain, Z-FR-AMC fluorescence, 0.01% Triton. Potency, µM, without a hit: max response, negative = inhibition, actives largely listed as inhibitors. P25779;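 further: plate controls were neutral wells for no effect and buffer without enzyme for full effect; nearly all actives have a fitted effect of over 40% in size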
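Detergent-containing arm of a paired screen for aggregation-based inhibition: 0.01% Triton X-100 present. Cruzain at 1.5 nM cleaved 2 uM Z-FR-AMC at pH 5.5 with 5 mM DTT; AMC fluorescence gain over 60 s measured activity.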
* marks the source's active call; other numbers are inactive results; ? = inconclusive; ! = not confirmed by another sample. Rows were chosen to be rich in hits. Some 2.6% of all compounds tested hit in one or more screens of this group. The call rests on the fitted dose curve; in most records, active means well fitted curve in the direction sought with a large enough effect; inconclusive means small, poorly fitted or top-dose-only effect, or another doubt; inactive means no such curve, though single readings can be large; an effect the other way counts as inactive or inconclusive. Potency means the concentration at half of the fitted maximal effect.

SMILES | Cruzain noTriton | Cruzain inh Det
CCOc1ccc(CN2C(=O)c3ccccc3Sc3ccc(C(=O)NCc4ccco4)cc32)cc1 | 32µM* | -4%
CSc1ccc(C(=S)N2CCN(C(c3ccccc3)c3ccccc3)CC2)cc1 | 4µM* | -2%
CC(C)c1ccc(NC(=O)Nc2cc3sccc3n2C)cc1 | 7.9µM* | -9%
COc1cc(/C=N/NC(=O)COc2ccccc2C)ccc1OC(=O)c1cccs1 | -13% | 0%
CCCSc1oc(-c2ccco2)nc1S(=O)(=O)c1ccc(Cl)cc1 | 1% | -26%
CCc1ccc(-c2[nH]nc3nc(-c4ccc(OC)cc4)cc(C(=O)NCCCOC)c23)cc1 | -4% | -2%
COc1ccccc1NC(=O)C1=C(C)Nc2ncnn2C1c1cccn1C (configuration not stated) | 4% | 2%
CC(C)[C@H](NC(=O)OCc1ccccc1)C(=O)OCC(=O)Nc1c(F)cccc1F | ? | 14µM*
Cc1cc(C)n(C(C)CC(=O)NCc2ccc(Cl)cc2)n1 (configuration not stated) | -13% | -2%
Cn1c(=O)cc(SCC(=O)NCCc2ccc(Cl)cc2)c2cc(Cl)ccc21 | 5% | 0%
CCC(=O)N1CCc2cc(CNC(=O)Nc3cc(C)ccc3C)ccc21 | ? | -1%
Cc1ccc(N=Cc2nc(/C=C/c3cccc([N+](=O)[O-])c3)oc2O)cc1 | 5µM* | 4%
O=C(Oc1ccccc1)N1CCC[C@@]2(CCN(c3ccccc3)C2)C1 | -22% | -2%
O=C(Nc1ccc2oc(-c3ccccc3)nc2c1)c1ccc2ccccc2c1 | 6% | -1%
COc1ccc(C)cc1NC(=O)C(OC(=O)CNC(=O)c1ccc(Br)cc1)c1ccccc1 (configuration not stated) | 10µM* | 7.9µM*
COc1ccc(S(=O)(=O)Nc2ccccc2C(=O)Nc2nc(-c3ccc(F)cc3)cs2)cc1OC | 20µM* | -14%
O=C1N/C(=N\N=C\c2cccs2)SC1Cc1cccc(Cl)c1 (configuration not stated) | ? | -3%
CN(C)c1ccc(-c2nn3c(-c4ccc(Cl)cc4Cl)nnc3s2)cc1 | ? | 2%
Cc1cccc(C2=NN(c3ccccc3)[C@H](CO)[C@H]2c2ccc(Cl)cc2)c1 | 35µM* | 0%
CCOc1ccc(NC(=O)CCc2c(C)nc3c4c(C)cc(C)nc4nn3c2C)cc1 | 21% | 0%
COCCCN=C1NN=C(c2cc(C)n(-c3ccccc3)c2C)CS1 | -5% | -7%
COc1cc2cc(CNc3ccccc3)c(=O)n(CC(=O)Nc3cccc(Cl)c3C)c2cc1OC | 9% | -4%
Cc1ccc2nc(/C(C#N)=C\c3ccc([N+](=O)[O-])o3)[nH]c2c1 | ? | -7%
O=C(CC1N=C2c3ccccc3N=C(SCc3ccccc3F)N2C1=O)NCCc1ccccc1 (configuration not stated) | 1% | -8%
COc1ccccc1CNS(=O)(=O)c1ccc2c(c1)NC(=O)C(C)C(=O)N2 (configuration not stated) | -8% | -7%
SMILES | Cruzain noTriton | Cruzain inh Det
Cc1nn2c(C)c(C(=O)NC(C)c3ccccc3)cnc2c1-c1ccc(F)cc1 (configuration not stated) | -10% | 0%
COc1cc2c(cc1NC(=O)CSc1nc3ccccc3[nH]1)oc1ccccc12 | 25µM* | 6%
CC1=NN2C(=N)/C(=C\c3ccc(SCc4ccccc4)o3)C(=O)N=C2S1 | 7.9µM* | -1%
Cc1ccc2onc(CC(=O)N3CCN(c4ccc(F)cc4)CC3)c2c1 | 25µM* | 28µM*
CCCN1C(=O)/C(=C\C=C2/C=CN(CC)c3ccccc32)SC1=S | -8% | -6%
Cc1ccc2c(c1)sc1nc(=O)n(-c3ccc(Cl)c(Cl)c3)c(=O)n12 | 20µM*! | -2%
CSc1ccccc1N=Cc1nc(-c2ccccc2)oc1O | -7% | -8%
CCc1nnc(N/N=C/c2c(Cl)cccc2Cl)n1N | -7% | -3%
CCOc1ccc(C2C(C#N)=C(N)N(c3sc4c(c3C#N)CCCC4)C3=C2C(=O)CCC3)cc1 (configuration not stated) | -6% | -3%
O=C(Nc1ccc(F)cc1)Nc1ccc(N2CCCC2)c(S(=O)(=O)Nc2ccccc2Cl)c1 | 3.2µM* | -1%
CCOc1ccc(C2SCC(=O)N2c2c(C)n(C)n(-c3ccccc3)c2=O)cc1 (configuration not stated) | -7% | 1%
O=[N+]([O-])c1ccc(/C=C/c2ccc3cccc([N+](=O)[O-])c3n2)cc1 | 13µM* | -6%
CCc1ccc(OCCSc2nc3ccccc3n2CC(=O)N2CCCCC2)cc1 | 14% | -5%
Cc1cccc(OC(=O)c2cc(-c3ccc(Cl)cc3)on2)c1C | 3% | 6%
Cc1ccc(-c2cc(-c3ccc(Cl)cc3)c(C#N)c(N)n2)o1 | ? | 0%
O=C(NCCCCc1ccccc1)C12CN(Cc3ccccc3)CC1C(c1cccc([N+](=O)[O-])c1)=NO2 (configuration not stated) | 7% | 4%
COc1ccc(C2c3c(oc4ccccc4c3=O)C(=O)N2c2nc(C)c(C)s2)cc1 (configuration not stated) | 6% | 0%
CN(C)c1ccc(CNC(=O)C2CCN(S(=O)(=O)c3ccc4c(ccn4C)c3)CC2)cc1 | -6% | -2%
Cc1ccc(/C=C(\C#N)C(=O)Nc2ccc(Br)cc2)o1 | -13% | 0%
COc1cccc(Nc2nc(-c3sc(NC(=O)c4ccco4)nc3C)cs2)c1 | ? | -1%
Nc1nc(N)[n+]([O-])c(N)c1NCO | 12% | -4%
Cc1ccccc1OCC(=O)NC(=S)Nc1ccc2c3c(cccc13)CC2 | 7.9µM* | -1%
Cc1cc(OCC(=O)N(C)C)c2c(-c3ccccc3)cc(=O)oc2c1 | -6% | 0%
CCNc1cc(N2CCN(S(=O)(=O)c3ccc4c(c3)CCCC4)CC2)ccc1[N+](=O)[O-] | 5µM* | -2%
CC(C)C[C@@H](CC(=O)N[C@@H](CCCN)CC(=O)N[C@@H]1CCNC[C@H]1C(=O)N[C@H](CC(=O)N[C@@H](CCC(=O)O)CC(=O)O)CC(C)C)NC(=O)[C@@H]1CNCC[C@H]1N | -4% | 0%
SMILES | Cruzain noTriton | Cruzain inh Det
c1ccc(-c2ccc(N3CC4(CCNCC4)C3)cc2)cc1 | ? | 1%
Cc1cccc(C(=O)N2CCc3cc(-c4nc(NC(=O)Cn5nnc6ccccc6c5=O)sc4C)ccc32)c1 | 10µM* | -4%
COc1ccccc1Oc1ccc2c(c1)C(=O)N(c1ccc(O)cc1)C2=O | 20µM* | 1%
N#C/C(=C\c1ccc(-c2ccccc2[N+](=O)[O-])o1)C(=O)Nc1nc(-c2cccs2)cs1 | 6.3µM* | -6%
Cc1ccc(-c2nn3c(=O)cc(CN4CCN(C(=O)Nc5cc(Cl)ccc5C)CC4)nc3s2)cc1 | -16% | 3%
CC(=O)Nc1c(C)nn(-c2ccccc2)c1N1CCC(C(=O)NCc2ccc(F)cc2)CC1 | 0% | 4%
CCOc1ccc(-c2nnc(Nc3ccc(S(N)(=O)=O)cc3)c3ccccc23)cc1 | -12% | -3%
CC1=NOC(=O)/C1=C\c1ccc(-c2cccc(Cl)c2)o1 | ? | -22%
Cc1cc(C)c(NC(=O)Cn2nc(-c3ccncc3)ccc2=O)c(C)c1 | 3% | 0%
CCN1c2ccccc2-c2nc(SCC(=O)Nc3ccc(C)c(Cl)c3)ncc2S1(=O)=O | ? | -1%

Compound activity: PubChem BioAssay, National Center for Advancing Translational Sciences (NCATS)
